Screening results from PubChem BioAssay.
An excerpt weighted towards active compounds, which were near 3.3% of everything screened.
SMARCA2 act: SMARCA2 function activation, primary screen; MG213 cells, MMTV-luciferase reporter, dexamethasone, overnight; activation, % at 9.1 µM; 370,000 compounds, 1% hits; AID 652017; in the data active means activation above about 7.8%;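 further: 0% = vehicle wells and 100% = reference activator wells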
697 NFkB inh: lowers PMA/ionomycin-induced NF-kB signal in 697 B cells; 697 B-cell NF-kB luciferase reporter, 16 h; inhibition, % at 4 µM; 330,000 compounds, 0.33% hits; AID 435022; in the data active means inhibition above about 35%
Jurkat NFkB inh: inhibitors of the PMA/ionomycin-induced NF-kB reporter in Jurkat cells; 330,000 compounds, 0.53% hits; PMA/ionomycin-induced NF-kB luciferase reporter, luminescence; inhibition, % at 4 µM; AID 435003; in the data active means inhibition above about 50%
Gli-Sufu block: blocks Gli-Sufu signaling in a luciferase reporter; Sufu-KO-LIGHT fibroblasts, Gli luciferase reporter luminescence; inhibition, % at 5 µM; 340,000 compounds, 0.74% hits;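 active means inhibition above about 55%, limit read from the data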;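 further: 0% = DMSO-treated cells and 100% = wells with medium but no cells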
esBAF inh: blocks esBAF chromatin remodeling in mouse ES cells. Bmi1-luciferase knock-in reporter, 24 h; 100% = twice the neutral-well signal. reporter increase, % at 12.5 µM. 350,000 compounds, 2% hits. AID 602393; in the data active means activation above about 40%;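 further: 0% = median of the plate's neutral control wells and 100% = double that signal; a rise in the Bmi1 reporter signal indicates esBAF inhibition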
Jurkat NFkB conf: inhibitors of the PMA/ionomycin-induced NF-kB reporter in Jurkat cells, retest. shares compounds with Jurkat NFkB inh. Jurkat NF-kB luciferase, 16 h. inhibition, % at 4 µM. 2,700 compounds, 27% hits;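 active means inhibition reaching about 45% at 4 µM in either replicate, limit read from the data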;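 further: plate controls were PMA/ionomycin stimulated DMSO wells for no effect and unstimulated DMSO wells for full effect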
697 NFkB conf: lowers PMA/ionomycin-induced NF-kB signal in 697 B cells. shares compounds with 697 NFkB inh. 697 B-cell NF-kB luciferase, 16 h. inhibition, % at 4 µM. 2,000 compounds, 35% hits. AID 449746; in the data active means inhibition mostly above about 28%, no sharp cut-off; inactive means mostly below about 22%
SMARCA2 conf: SMARCA2 activation, confirmation screen; shares compounds with SMARCA2 act; MG213 cells, MMTV-luciferase with dexamethasone, luminescence, overnight; MG213 cells expressing E1A, Rb sequestered; DMSO wells 0%, reference activator 100%; activation, % at 9.1 µM; 3,500 compounds, 30% hits; AID 652260;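 active means activation above its plate's cutoff, the mean activation of tested wells plus 3 SD, cut at about 7.9% in these data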
VP16 Luc act: counter-screen for SMARCA2 activators: GAL4-VP16 luciferase reporter activation | shares compounds with SMARCA2 act | HEK293 GAL4-VP16 pG5luc reporter, luciferase luminescence; scaled: DMSO wells 0%, SAHA wells 100% | activation, % at 9.1 µM | 3,500 compounds, 41% hits | AID 686939;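 active means activation above the solvent-only control well mean plus 3 SD, averaged across control plates, cut at about 5.2% in these data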
Active calls of the source: *; i = inactive; . = no result shown.

SMILES	SMARCA2 act	697 NFkB inh	Jurkat NFkB inh	Gli-Sufu block	esBAF inh	Jurkat NFkB conf	697 NFkB conf	SMARCA2 conf	VP16 Luc act
Cc1c(NS(=O)(=O)c2cccs2)cccc1-c1nc2cccnc2s1	-3	-20	-10	-5	.	.	.	.	.
COc1ccc(NC(=O)N(C)C[C@@H]2Oc3ccc(NC(=O)C4CC4)cc3C(=O)N([C@@H](C)CO)C[C@@H]2C)cc1	.	.	.	.	1	.	.	.	.
Cn1c(=NC(=O)c2cccc([N+](=O)[O-])c2)sc2ccccc21	8.7*	-183	-260	-94	23	-160	.	6	14*
CO[C@@H]1CN(C)C(=O)c2cc(NS(C)(=O)=O)ccc2OC[C@@H](C)N(Cc2ccccc2)C[C@H]1C	.	.	.	.	4	.	.	.	.
COC(=O)[C@@H]1Cc2c([nH]c3ccccc23)C(C)(C)N1C(=O)CCl	-4	88*	55*	21	3	16	69*	.	.
CN(CC(=O)Nc1c(Cl)cccc1Cl)C(=O)CNC(=O)c1sc2ccccc2c1Cl	-1	.	.	-5	35	.	.	.	.
O=C(Nc1ccc(-c2nc3cc(Cl)ccc3o2)cc1)C1CCCO1 (stereo not given)	8.2*	-263	-164	-95	-10	-88	-200	4	10*
O=C(Nc1nc2ccsc2c(=O)s1)c1ccc(Cl)cc1	14*	-143	-199	-63	.	-108	.	10*	9.1*
COc1cccc(N=Nc2ccc3ccccc3c2O)c1	8.0*	i	-197	-34	-48	-112	-295	3	5.6*
CCOc1cc(/C=N/Nc2cccc(C(=O)O)c2)ccc1OC(=O)c1ccccc1	11*	-20	58*	-174	-69	-20	.	5	18*
C[C@H]1CN([C@@H](C)CO)C(=O)Cc2cc(NS(=O)(=O)c3ccc(F)cc3)ccc2O[C@@H]1CN(C)Cc1ccc(Oc2ccccc2)cc1	.	.	.	.	0	.	.	.	.
CC(C)(C)Nc1ncnc2c1cnn2-c1ccccc1	8.3*	-218	-173	-125	0	-127	.	11*	13*
COC(=O)CSc1nc(-c2cccs2)ccc1C#N	11*	-85	-153	1	.	-97	.	13*	8.0*
O=c1c2ccccc2oc2cc(C#Cc3ccccn3)ccc12	8.0*	-254	-182	-112	-25	-86	-238	3	9.6*
Cc1ccc(C(=O)N2CCN(c3ncnc4c(-c5ccccc5)nsc34)CC2)cc1	.	5	6	.	.	.	.	.	.
CCOC(=O)c1cn[nH]c1NC(=S)Nc1ccc(Cl)cc1	-1	-449	-185	-72	-7	-109	-268	.	.
N/C(=N\OC(=O)c1ccc(F)cc1)c1ccccc1	7	-72	-67	-25	34	.	.	.	.
CN1CCN(c2ccc(NC(=O)CSc3ccccc3)cc2F)CC1	8.1*	-159	-155	-25	-3	-51	.	7	8.6*
O=C(/C=C/c1ccco1)NC(=S)Nc1cc(-c2nc3ccccc3s2)ccc1Cl	1	.	.	-11	.	.	.	.	.
COc1ccccc1-c1nnc(Nc2nc3c(OC)cccc3s2)o1	15*	-110	88*	89*	-37	34	.	6	24*
CCCN1[C@@H]2Cn3c(ccc(-c4ccccc4)c3=O)[C@H]1[C@@H](C(=O)N1CCCCC1)[C@@H]2CO	.	.	.	.	1	.	.	.	.
COc1ccc(OC)c(C(=O)NC(CC(N)=O)c2ccc(NCCN3CCCC3)c([N+](=O)[O-])c2)c1 (stereo not given)	0	17	-11	4	1	.	.	.	.
COc1ccc(-[n+]2c(C)cc(/C=C3\Sc4ccccc4N3C)cc2C)cc1	-7	100*	86*	.	.	27	-22	.	.
CN1CCN(c2ccc(-c3cccc(NC(=O)COc4ccccc4)c3)nn2)CC1	8.4*	-133	-175	-45	-5	-73	.	6	12*
Cc1sc2ncnc(N3CCN(CCOc4ccc(Cl)cc4)CC3)c2c1C	-6	56*	57*	74*	-5	46	35*	.	.
SMILES	SMARCA2 act	697 NFkB inh	Jurkat NFkB inh	Gli-Sufu block	esBAF inh	Jurkat NFkB conf	697 NFkB conf	SMARCA2 conf	VP16 Luc act
O=C(Nc1ccc2ccccc2c1)c1cccc(F)c1	9.4*	-221	-200	-94	50*	-127	.	3	11*
C(=N\Nc1nc(Nc2ccccc2)nc(N2CCOCC2)n1)/c1c[nH]c2ccccc12	9.6*	60*	82*	36	.	-3	49*	1	7.7*
CCCCCc1ccc(OCCCC[n+]2cccc(C)c2)c(CCCCC)c1	-10	42*	63*	85*	-87	58*	48*	.	.
CCCCCOc1ccc(NC(=O)C(=O)NCCCn2ccnc2)cc1	-3	48*	11	27	6	.	53*	.	.
Cc1nc(-c2ccccc2)sc1-c1ccn[nH]1	12*	-201	-185	-139	16	-118	.	14*	13*
C[C@@H]1CN([C@H](C)CO)C(=O)c2cc(C#CC(C)(C)O)cnc2O[C@H]1CN(C)C(=O)C1CCOCC1	.	.	.	.	-5	.	.	.	.
COc1cccc2sc(Nc3nnc(-c4ccccc4Cl)o3)nc12	8.8*	-30	58*	3	-4	45	.	6	2
O=C(Oc1ccc2ccccc2c1Cl)N1CCCCCC1	9.3*	i	-307	-77	.	-140	i	5	24*
COc1cccc(NC(=S)Nc2cc(C(=O)O)ccc2N2CC3CC(C2)c2cccc(=O)n2C3)c1 (stereo not given)	-1	-2	-21	-4	.	.	.	.	.
COc1ccc(-c2cc3ccc(F)cc3cn2)cc1	6	-239	13	-174	-6	.	.	.	.
COc1ccc(S(=O)(=O)Nc2ccc3c(c2)CC(=O)N([C@@H](C)CO)C[C@H](C)[C@H](CN(C)C(=O)Nc2c(C)noc2C)O3)cc1	.	.	.	.	-3	.	.	.	.
CCOc1ccccc1NC(=O)Nc1ccc2c(c1)OCO2	5	-28	-18	-18	.	.	.	.	.
C(=N\Nc1ccccc1)/c1nc2ccccc2s1	10*	-313	-137	-93	.	.	-48	6	9.0*
CCNC(=O)C[C@H]1CC[C@@H]2[C@@H](COc3ccc(NC(=O)Nc4ccccc4F)cc3C(=O)N2C)O1	.	.	.	.	-3	.	.	.	.
Cc1nc(-c2ccc3c(c2)OCCCO3)cs1	5	-128	-106	-51	.	.	.	.	.
O=S(=O)(Nc1ccc2c(c1)OCO2)c1ccccc1	-4	17	16	-7	1	.	.	.	.
Oc1cccc(/C=N/N=C/c2cccc(O)c2O)c1O	12*	-191	81*	16	36	-21	.	13*	7.4*
Nc1[nH]n(-c2ccccc2)c(=O)c1N=Nc1ccc2c(c1)OCCO2	3	-312	-194	-128	-7	-100	-196	.	.
O=C(C[n+]1ccc(/C=C/c2ccccc2)cc1)c1ccc2c(c1)OCCO2	-4	8	54*	9	.	18	.	.	.
